The full list was thinned out, with hits kept by preference.
ROC1-CUL1 inh: inhibitors of human ROC1-CUL1 ubiquitin ligase activity; inhibition, % at 10 µM; 140,000 compounds, 0.6% hits; in vitro K48 di-Ub FRET, acceptor:donor ratio, 45 min; E3 ubiquitin-protein ligase RBX1 (Homo sapiens) + Cullin-1 (Homo sapiens), P62877+Q13616; AID 1347404, 2020; in the data active = inhibition above about 25%
Active calls of the source: *.

SMILES | ROC1-CUL1 inh
Clc1ccc(OCCN2CCCCC2)c2ccccc12 | 5.8
CNC(=O)c1ccc2c(c1)CC(C)N2S(C)(=O)=O (stereo unspecified) | -13.4
CCCCOC(=O)c1ccc(OC(=O)C(CC)CC)cc1 | -0.3
CC(=O)c1cc2c(-c3ccccc3)c(-c3ccccc3)oc2c(C)c1O | 7.2
CCC(CC)c1nn2c(N)c(C=C3C=CC(=O)C(OC)=C3)c(=O)nc2s1 | 11.7
COc1cc(/C=C2\C(=O)N(c3ccc(S(N)(=O)=O)cc3)N=C2C)cc(OC)c1OC | 32.1*
CCCCn1c(CN2CCCC2)cnc1S(=O)(=O)CCCC(C)C | 0.9
CCCc1cc2c(=O)c(-c3ccccn3)coc2cc1OC(=O)CNC(=O)OC(C)(C)C | -2.7
CC(=O)c1cc(C(=O)N2CCCCC2)c(=O)[nH]c1C | 10.5
C(=C\c1cccnc1)/c1ccc(/C=C/c2cccnc2)cc1 | -0.4
Cc1ccc(COc2ccccc2/C=C2\C(=O)NN(c3ccccc3)C2=O)cc1 | 13.8
O=C(c1ccccc1)c1ccc(-c2nc(-c3c4ccccc4c(Cl)c4ccccc34)[nH]c2-c2ccccc2)cc1 | -6.9
CCN(CC1CCN(C2CCN(C)CC2)CC1)C(=O)CCC(=O)c1ccccc1 | -2.9
COc1cc(CC2=NC(=O)N(CC(=O)Nc3cccc(C)c3)C2=O)cc(Cl)c1O | 3.8
Cc1ccc([C@H]2Nc3ccc(S(=O)(=O)Nc4cccc(Cl)c4C)cc3[C@H]3C=CC[C@H]32)cc1 | 3.2
COc1cc(Br)c(Br)c(/C=C2\SC(c3ccc(C)cc3)=NC2=O)c1O | 93.0*
O=S(=O)(N/N=C/c1ccc(Cl)c(Cl)c1)c1ccc(Br)cc1 | -4.4
CCc1ccc(N2NC(=O)/C(=C/c3cccc(Br)c3)C2=O)cc1 | 39.9*
O=C1C(=Cc2ccc(O)c(Br)c2)C(=O)c2ccccc21 | -5.5
COc1ccc(Cl)cc1NC(=O)c1c(NCc2ccc(C)o2)sc2c1CCCCC2 | 25.7*
COc1cc(/C=C2/C(=O)N(c3ccc(Cl)c(Cl)c3)N=C2C)cc(OC)c1OC | -2.9
Cc1cc(/C=C2\C(=O)NC(=S)N(c3ccc(Cl)cc3)C2=O)c(C)n1-c1ccc(Cl)cc1 | -3.5
CC(=O)c1ccc(OCC(=O)N2CCC(c3cc(=O)[nH]c(C)n3)CC2)cc1 | -4.3
CN(CC1COCCO1)C(=O)CC1c2ccccc2CCc2ccccc21 (stereo unspecified) | -0.1
O=C1C2C3C=CC(C3)C2C(=O)N1c1ccc(N2C(=O)C3C4C=CC(C4)C3C2=O)c(Cl)c1 (stereo unspecified) | -0.3
SMILES | ROC1-CUL1 inh
Nc1cccc2c1C(=O)N(c1cccc(F)c1)C2=O | -1.4
O=C1S/C(=C\c2ccc(Sc3ccccc3)o2)C(=O)N1c1ccc(Cl)cc1 | -4.3
CC(=O)Oc1c(Br)cc2oc(=O)sc2c1Br | 33.7*
CCOc1ccc(-c2nc(SCC(=O)c3ccccc3)n[nH]2)cc1 | -2.5
CCOC(=O)c1c(C(=O)OCC)c(C)n(-c2ccccc2C(=O)O)c1C | 35.7*
COc1ccc(C(=O)N2CC[C@@H](N3CCC(O)CC3)[C@H](O)C2)cc1C | 4.1
CCOC(=O)c1cccc(NC(=O)C(C)CC)c1 (stereo unspecified) | -12.5
COc1ccccc1NS(=O)(=O)c1ccc(F)cc1 | 3.8
CCOc1cc(/C=C2/SC(=Nc3ccc4ccccc4c3)NC2=O)cc(Cl)c1OCC(=O)O | 99.3*
Cc1cccc(N2C(=O)/C(=C/c3cccn3-c3cccc(C(F)(F)F)c3)C(=O)NC2=S)c1C | 53.4*
COc1cc(COCC(O)CN2CCCC(C)C2)cc(OC)c1OC (stereo unspecified) | -4.8
CC(=O)Nc1ccc(-c2nnc(SCC(=O)Nc3ccc(Br)cc3Cl)n2C)cc1 | 6.5
CC1=NN(c2ccccc2)C(=O)/C1=C/c1ccc(-c2ccc(C)c(C(=O)O)c2)o1 | 2.6
CC1=NN(c2ccccc2)C(=S)C1C=Nc1nc2ccccc2s1 (stereo unspecified) | -3.6
COc1ccc(S(=O)(=O)NCc2ccc(CNS(=O)(=O)c3ccc(OC)cc3)cc2)cc1 | 2.8
O=C(COC(=O)c1ccc(NC(=O)c2ccc(Cl)cc2)cc1)c1cccc([N+](=O)[O-])c1 | 2.1
CCCOC(=O)c1cccc(N=C2NC(=O)/C(=C\c3cc(C(C)C)c(OC)cc3C)S2)c1 | 6.7
CC(=O)c1ccc(NC(=O)/C=C/c2c(Cl)cccc2Cl)cc1 | 9.4
Cc1nn(C(=O)c2ccc(NC(=O)C(C)C)cc2)c(C)c1C | -4.9
Cc1ccccc1C(=O)Nc1sc2c(c1C(=O)O)CCC(C(C)(C)C)C2 (stereo unspecified) | -3.5
Cc1nnc(N2C(=O)C(=O)C(C(=O)c3cc4ccccc4o3)C2c2ccc(Cl)c(Cl)c2)s1 (stereo unspecified) | -8.7
O=C(O)c1cccc2c1-c1ccccc1C2=O | -4.1
Cc1ccc(C)c(OC(=O)c2ccc(=O)oc2)c1 | 27.6*
Cc1ccc(S(=O)(=O)N=C2Cc3ccccc3N2C)cc1 | 27.0*
C=CCn1c(SCC(=O)Nc2cccc(C(F)(F)F)c2)nc2scc(-c3ccco3)c2c1=O | 33.9*
SMILES | ROC1-CUL1 inh
CCn1c(=O)c2c(nc3n(-c4ccc(N(C)C)cc4)c(C)cn23)n(C)c1=O | 7.7
NN1CCN(Cc2cccc3ccccc23)CC1 | 4.6
CN(C)c1cc(N/N=C/c2ccc(-c3ccc(C(=O)O)cc3)o2)nc(N(C)C)n1 | 62.5*
FC(F)(F)c1ccccc1-c1nn2c(C(F)(F)F)nnc2s1 | 1.0
O=C1N=c2ccc(I)cc2=C1c1sc(=Nc2ccccc2)n(-c2ccccc2)c1O | 2.3
CCOC(=O)NC(=O)c1cc2cc(Br)ccc2oc1=O | -0.4
Nc1nc(Nc2ccc(O)cc2)nc2ccccc12 | -0.5
CCOc1ccc(OCC)c(N2C(=O)NC(=O)/C(=C\c3cccs3)C2=O)c1 | -6.6
Cc1cc(Cl)ccc1OCC(=O)Nc1cc(C(F)(F)F)ccc1N1CCOCC1 | 5.9
Cc1oc(-c2ccc(NC(=O)Cc3ccccc3)cc2)nc1CNC(=O)C1CC=CCC1 (stereo unspecified) | 0.0
CC(=O)Nc1nc(Cl)cn(-c2ccc(C)cc2)c1=O | 5.7
COc1ccc(C(=O)NCCO)cc1S(=O)(=O)N1CCCCC1 | -5.1
CCOc1ccc(S(=O)(=O)N2CCOCC2)cc1 | -6.9
CN(C)C(=O)CS(=O)(=O)c1ccc2ccccc2c1 | 0.4
Cc1cc(C)c(C)c(S(=O)(=O)N2CCN(C(c3ccccc3)c3ccccc3)CC2)c1C | -1.2
CCCCC(=O)Nc1nnc(Cc2ccc(Cl)cc2Cl)s1 | 0.3
O=C(OC1=CC(=O)c2ccccc2C1=O)c1ccccc1 | -17.1
CN=C1CC=CC=C(C(=O)/C=C/c2ccccc2)C1=O | 84.2*
CCNS(=O)(=O)c1ccc(NC(=O)c2ccccc2)c(F)c1 | 1.1
O=C(/C=C/c1cccnc1)c1ccc(F)cc1 | 49.1*
CCCCCCCCCCOc1ccc(N=CC=Nc2ccc(OCCCCCCCCCC)cc2)cc1 | 2.2
COc1cc(/C=C2/SC(=Nc3ccccc3C)NC2=O)c(Br)c(Br)c1O | 5.5
CCOC(=O)c1ccc(CNC(=O)c2ccc(-n3cc(NC(=O)c4ccc(C)cc4C)cn3)cc2)o1 | 3.4
COc1ccc(OC)c(NC(=O)c2c(NCc3sccc3C)sc3c2CCCCC3)c1 | 3.0
Cc1ccc2nc(/C(C#N)=C/c3coc4ccccc4c3=O)[nH]c2c1 | 25.9*
CCOC(=O)c1ccc(-n2c(C)cc(/C=C3\SC(=Nc4ccc(Cl)cc4)NC3=O)c2C)cc1 | 1.1
Cn1cccc2c3ccccc3nc1-2 | 20.2
